According to PubChem BioAssay (NCATS):
Records with an inconclusive call do not appear. Entries that show only a call come without a potency. The source made the active and inactive calls. Unless noted, calls come from the whole dose curve; as a rule, active = well fitted curve in the direction sought with a large enough effect; inconclusive = small, poorly fitted or top-dose-only effect, or another doubt; inactive = no such curve, though single readings can be large; an effect the other way counts as inactive or inconclusive.

Experiments:
[1] = S16 Schwann cell viability assay (CellTiter-Glo assay) (AID 624031); note: nearly all actives have a fitted effect of over 70% in size; note: potency is the fitted concentration of half-maximal effect
Summary of the method: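 Native S16 rat Schwann cells in DMEM/10% FBS without phenol red were incubated overnight, then exposed to compounds for 24 h at 37 °C/5% CO2. Viability was read as ATP luminescence (CellTiter-Glo), normalized to no-cell wells and DMSO (0%).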

[2] = S16 Schwann cell PMP22 intronic element firefly luciferase assay (AID 624032); note: nearly all actives have a fitted effect of over 30% in size; note: potency is the fitted concentration of half-maximal effect
Summary of the method: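 Rat S16 Schwann cells stably carrying a PMP22 intronic element-driven Fluc reporter were seeded overnight, then exposed to compounds for 24 h at 37 °C. Luminescence was normalized to PTC124 (positive control) and DMSO (0% activity).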

[3] = test system: 3D7; experiment: qHTS profiling for inhibitors of Plasmodium falciparum proliferation (AID 504749); note: nearly all actives have a fitted effect of over 60% in size; note: potency is the fitted concentration of half-maximal effect; conditions: P. falciparum in erythrocytes, SYBR Green DNA, 72 h; series mostly up to 28.7 µM
Summary of the method: (§1)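 Quantitative HTS: compounds pinned into medium, infected erythrocytes added (0.3% parasitemia, 2.5% hematocrit), 72 h culture at 37 C under 5% CO2. Saponin/Triton lysis with SYBR Green I, overnight RT, then fluorescence read.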

[4] = test system: 7G8; experiment: as above; conditions: P. falciparum in erythrocytes, SYBR Green DNA, 72 h; series mostly up to 28.7 µM
Summary of the method: as §1

[5] = test system: CP194; experiment: as above; conditions: P. falciparum in erythrocytes, SYBR Green DNA, 72 h; series mostly up to 28.7 µM
Summary of the method: as §1

[6] = test system: CP260; experiment: as above; conditions: P. falciparum in erythrocytes, SYBR Green DNA, 72 h; series mostly up to 28.7 µM
Summary of the method: as §1

[7] = test system: CP266; experiment: as above; conditions: P. falciparum in erythrocytes, SYBR Green DNA, 72 h; series mostly up to 28.7 µM
Summary of the method: as §1

[8] = test system: CP315; experiment: as above; conditions: P. falciparum in erythrocytes, SYBR Green DNA, 72 h; series mostly up to 28.7 µM
Summary of the method: as §1

[9] = test system: CP335; experiment: as above; conditions: P. falciparum in erythrocytes, SYBR Green DNA, 72 h; series mostly up to 28.7 µM
Summary of the method: as §1

[10] = test system: DIV14; experiment: as above; conditions: P. falciparum in erythrocytes, SYBR Green DNA, 72 h; series mostly up to 28.7 µM
Summary of the method: as §1

[11] = test system: Dd2; experiment: as above; conditions: P. falciparum in erythrocytes, SYBR Green DNA, 72 h; series mostly up to 28.7 µM
Summary of the method: as §1

[12] = test system: ICS; experiment: as above; conditions: P. falciparum in erythrocytes, SYBR Green DNA, 72 h; series mostly up to 28.7 µM
Summary of the method: as §1

[13] = target: Luciferin 4-monooxygenase (Photinus pyralis) (UniProt P08659); experiment: Biochemical firefly luciferase enzyme assay for NPC (AID 624030);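 note: purified P. pyralis luciferase at 10 nM with luciferin and ATP substrate; nearly all actives have a fitted effect of over 70% in size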
Summary of the method: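 Counter-screen for direct inhibition of the luciferase enzyme by approved-drug library compounds, run at 10 nM enzyme in 50 mM Tris acetate (final). Luminescence was read within 5 min of enzyme-buffer addition and normalized to PTC124 versus DMSO (0%).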

[14] = S16 Schwann cell PMP22 intronic element beta-lactamase assay (AID 624044; calls by dose curve; note: nearly all actives have a fitted effect of over 15% in size)
Summary of the method: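 Beta-lactamase reporter under a PMP22 intronic regulatory element in stable S16 rat Schwann cells; 24 h compound exposure. 460 nm blue signal normalized between DMSO (0%) and potassium clavulanate, with 535 nm FRET tracking viability; curves classed by r2 and response.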

[15] = test system: CP262; experiment: qHTS profiling for inhibitors of Plasmodium falciparum proliferation (AID 504749); note: nearly all actives have a fitted effect of over 60% in size; note: potency is the fitted concentration of half-maximal effect; conditions: P. falciparum in erythrocytes, SYBR Green DNA, 72 h; series mostly up to 28.7 µM
Summary of the method: as §1

[16] = test system: CP269; experiment: as above; conditions: P. falciparum in erythrocytes, SYBR Green DNA, 72 h; series mostly up to 28.7 µM
Summary of the method: as §1

[17] = test system: CP325; experiment: as above; conditions: P. falciparum in erythrocytes, SYBR Green DNA, 72 h; series mostly up to 28.7 µM
Summary of the method: as §1

[18] = test system: DFO2036; experiment: as above; conditions: P. falciparum in erythrocytes, SYBR Green DNA, 72 h; series mostly up to 28.7 µM
Summary of the method: as §1

[19] = test system: FAB9; experiment: as above; conditions: P. falciparum in erythrocytes, SYBR Green DNA, 72 h; series mostly up to 28.7 µM
Summary of the method: as §1

[20] = test system: N140; experiment: as above; conditions: P. falciparum in erythrocytes, SYBR Green DNA, 72 h; series mostly up to 28.7 µM
Summary of the method: as §1

Luciferin 4-monooxygenase (Photinus pyralis), sequence (P08659 whole entry, looked up): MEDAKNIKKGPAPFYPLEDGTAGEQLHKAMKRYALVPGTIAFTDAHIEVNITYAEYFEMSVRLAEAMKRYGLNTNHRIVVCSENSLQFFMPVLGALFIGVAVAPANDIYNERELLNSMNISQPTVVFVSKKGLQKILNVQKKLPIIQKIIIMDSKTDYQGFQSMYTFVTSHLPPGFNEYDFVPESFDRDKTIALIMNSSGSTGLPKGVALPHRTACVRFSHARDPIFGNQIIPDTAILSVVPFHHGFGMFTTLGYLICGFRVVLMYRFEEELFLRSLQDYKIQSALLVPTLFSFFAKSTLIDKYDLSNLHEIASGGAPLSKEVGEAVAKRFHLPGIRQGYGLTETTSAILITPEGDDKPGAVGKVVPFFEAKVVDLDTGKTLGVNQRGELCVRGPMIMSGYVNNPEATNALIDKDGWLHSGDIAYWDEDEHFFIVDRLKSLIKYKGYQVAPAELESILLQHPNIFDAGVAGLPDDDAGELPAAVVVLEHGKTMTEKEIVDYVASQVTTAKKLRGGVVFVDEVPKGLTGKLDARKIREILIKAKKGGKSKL

In the case of `OC[C@H](S)CS`, the Potency [1] is reported as 36.1 µM (active), the Potency [2] is reported as 7.21 µM (active) and the Potency [3] is reported as 3.16 µM (active). The Potency [4] was 0.891 µM (active), the Potency [5] was “inactive” and the Potency [6] was 0.891 µM (active). The Potency [7] was “inactive”, the Potency [8] was “inactive” and the Potency [9] was 3.38 µM (active). The Potency [10] was 12 µM (active), the Potency [11] was 2.24 µM (active) and the Potency [12] was 2.24 µM (active).

For `C[N+]1(C)[C@@H]2CC(OC(=O)[C@@H](CO)c3ccccc3)C[C@@H]1[C@H]1O[C@H]12` (stereo partly specified), the outcome [13] was “inactive”, the Potency [1] was “inactive” and the Potency [2] was “inactive”. The outcome [14] was “inactive”, the Potency [3] was “inactive” and the Potency [4] was “inactive”. For the same molecule, the Potency [6] was “inactive”, the Potency [15] was “inactive” and the Potency [7] was “inactive”. The Potency [16] was “inactive”, the Potency [8] was “inactive” and the Potency [17] was “inactive”. The Potency [9] was “inactive”, the Potency [18] was “inactive” and the Potency [10] was “inactive”. For the same molecule, the Potency [11] was “inactive”, the Potency [19] was “inactive” and the Potency [12] was “inactive”. For the same molecule, the Potency [20] was “inactive”.

With `CC(=O)N1CCN(c2ccc(OC[C@@H]3CO[C@@](Cn4ccnc4)(c4ccc(Cl)cc4Cl)O3)cc2)CC1` the outcome [13] was “inactive”, the Potency [1] was “inactive” and the Potency [2] was “inactive”. For the same molecule, the outcome [14] was “inactive”, the Potency [3] was “inactive” and the Potency [4] was 11.2 µM (active). The Potency [6] was “inactive”, the Potency [15] was “inactive” and the Potency [16] was “inactive”. The Potency [17] was “inactive”, the Potency [18] was “inactive” and the Potency [11] was “inactive”. For the same molecule, the Potency [19] was “inactive” and the Potency [20] was “inactive”.

In the case of `C(=C/c1ccccc1)/CN1CCN(C(c2ccccc2)c2ccccc2)CC1`, the outcome [13] is reported as “inactive”, the outcome [14] is reported as “inactive” and the Potency [5] is reported as “inactive”. For the same molecule, the Potency [15] was “inactive”, the Potency [7] was “inactive” and the Potency [16] was “inactive”. The Potency [8] was “inactive”, the Potency [17] was “inactive” and the Potency [18] was “inactive”. For the same molecule, the Potency [19] was “inactive”, the Potency [12] was 7.94 µM (active) and the Potency [20] was “inactive”.

For `COc1cc2nc(N(C)CCCNC(=O)[C@@H]3CCCO3)nc(N)c2cc1OC`, the outcome [13] was “inactive”, the Potency [1] was “inactive” and the Potency [2] was “inactive”. The outcome [14] was “inactive”, the Potency [3] was “inactive” and the Potency [4] was “inactive”. The Potency [5] was “inactive”, the Potency [6] was “inactive” and the Potency [15] was “inactive”. The Potency [16] was “inactive”, the Potency [8] was “inactive” and the Potency [17] was “inactive”. For the same molecule, the Potency [9] was “inactive”, the Potency [18] was “inactive” and the Potency [10] was “inactive”. The Potency [11] was “inactive”, the Potency [19] was “inactive” and the Potency [12] was “inactive”. The Potency [20] was “inactive”.

In the case of `N[C@H](COP(=O)(O)O)C(=O)O`, the outcome [13] is reported as “inactive”, the Potency [1] is reported as “inactive” and the Potency [2] is reported as “inactive”. For the same molecule, the outcome [14] was “inactive”, the Potency [3] was “inactive” and the Potency [4] was “inactive”. For the same molecule, the Potency [5] was “inactive”, the Potency [6] was “inactive” and the Potency [15] was “inactive”. For the same molecule, the Potency [7] was “inactive”, the Potency [16] was “inactive” and the Potency [8] was “inactive”. For the same molecule, the Potency [17] was “inactive”, the Potency [9] was “inactive” and the Potency [18] was “inactive”. The Potency [10] was “inactive”, the Potency [11] was “inactive” and the Potency [19] was “inactive”. For the same molecule, the Potency [12] was “inactive” and the Potency [20] was “inactive”.
